Inconclusive results are not listed. A number with no mark means an inactive call. The call rests on the fitted dose curve; in most records, active means well fitted curve in the direction sought with a large enough effect; inconclusive means small, poorly fitted or top-dose-only effect, or another doubt; inactive means no such curve, though single readings can be large; an effect the other way counts as inactive or inconclusive. Peptide text beside a SMILES is read from it. * marks the point of attachment. Hexanoyl = CCCCCC(=O)*
target: Cellular tumor antigen p53 (Homo sapiens) (UniProt P04637); assay: Primary qHTS for small molecule compounds that upregulate eGFP-tagged delta133p53alpha (in N-terminal) cells. (AID 2060322); details: NCI-H358 eGFP-delta133p53alpha fluorescence, 24 h; activation: hits give high values;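 further: cells pre-induced with doxycycline then dosed without doxycycline; 0% = DMSO vehicle and 100% = reference activator; nearly all actives have a fitted effect of over 75% in size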
Sequence (P04637 whole entry, looked up): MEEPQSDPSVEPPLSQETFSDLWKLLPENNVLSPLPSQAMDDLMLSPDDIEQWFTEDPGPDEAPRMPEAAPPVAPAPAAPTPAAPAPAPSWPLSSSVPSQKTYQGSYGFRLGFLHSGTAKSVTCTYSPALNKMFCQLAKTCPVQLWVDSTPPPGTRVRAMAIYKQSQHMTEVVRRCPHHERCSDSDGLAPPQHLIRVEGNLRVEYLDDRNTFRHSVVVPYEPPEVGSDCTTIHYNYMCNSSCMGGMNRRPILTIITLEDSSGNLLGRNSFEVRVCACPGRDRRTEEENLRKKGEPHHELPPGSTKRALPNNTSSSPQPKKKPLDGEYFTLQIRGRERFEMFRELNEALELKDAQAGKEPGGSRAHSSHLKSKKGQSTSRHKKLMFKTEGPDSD
Outline: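 NCI-H358 cells pre-induced 24 h with 10 ng/ml doxycycline for eGFP-delta133p53alpha, plated dox-free and exposed 24 h at 37C to titrated compounds. Fixed, Hoechst-stained; gated GFP peak intensity by laser scanning cytometry, normalized to DMSO (0%) and 57.5 uM 5-azacytidine (100%).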

Row | SMILES | activation [%]
1 | C/C=C1/C[N+](C)([O-])C2Cc3c([nH]c4ccccc34)C(=O)CC1C2C(=O)OC (stereo unspecified) | -9.82
2 | CCCCCC(=O)N1CCC[C@H]1C(=O)N[C@@H](Cc1ccc(O)cc1)C(=O)OC (Hexanoyl-Pro-Tyr-OMe) | -3.57
3 | C[C@@H]1O[C@@H](O[C@H]2[C@H](OC(=O)[C@]34CCC(C)(C)C[C@H]3C3=CCC5[C@@]6(C)C[C@@H](O)[C@@H](O[C@@H]7O[C@H](CO)[C@@H](O)[C@H](O)[C@H]7O)[C@@](C)(CO)C6[C@H](O)C[C@@]5(C)[C@]3(C)CC4)OC[C@H](O)[C@@H]2O)[C@H](O)[C@H](O[C@@H]2OC[C@](O)(CO)[C@H]2O)[C@H]1O[C@@H]1OC[C@@H](O)[C@H](O[C@H]2O[C@H](C)[C@@H](O)[C@H](O)[C@@H]2O)[C@H]1O (stereo partly specified) | 6.25
4 | C=C(C(=O)O)[C@H]1C[C@]2(C)[C@@H](O)CC[C@]23O[C@H]1C[C@@H]3C | 18.8
5 | CC1(C(=O)O)CCCC2(C)C1CCC13CC(CCC21)C1(CO)OC31 (stereo unspecified) | -9.16

target: Aldehyde dehydrogenase, mitochondrial (Homo sapiens) (UniProt P05091); assay: qHTS for Inhibitors of the Aldehyde Dehydrogenase Family (ALDH2) Primary screen (AID 2061308); details: ALDH2 enzyme inhibition qHTS, 1536-well; series mostly up to 56 µM; activity change, negative = inhibition: at the top concentration;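 further: plate controls were vehicle for no effect and reference inhibitor for full effect; nearly all actives have a fitted effect of over 55% in size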

Row | SMILES | activity change, negative = inhibition
6 | C[C@]12CC[C@@H]3c4ccc(O)cc4CC[C@H]3[C@@H]1C[C@@H](O[C@@H]1O[C@H](C(=O)O)[C@@H](O)[C@H](O)[C@H]1O)[C@@H]2O | -13.8%
7 | C=C[C@H]1[C@H](O[C@@H]2O[C@H](CO)[C@@H](O)[C@H](O)[C@H]2O)OC=C(C(=O)OC)[C@H]1CC=O | 1.14%
8 | CCN(CC)CCCCCCNc1cc(OC)cc2c(C)ccnc12 | -13.2%
9 | CC[C@@H](O)C[C@@H]1C(C)=C[C@@H]2CCCC[C@@H]2[C@@]1(C)C(=O)O | -2.21%
10 | CCCCc1ccc(NS(=O)(=O)c2ccc(F)cc2)cc1 | -10.6%
11 | O=C(/C=C/c1ccc(O)cc1)OC[C@H]1O[C@@H](OC(=O)/C=C/c2ccccc2)[C@H](O)[C@@H](O)[C@@H]1O | 15.4% [at 28 µM]
12 | C[C@]1(OC(=O)/C=C\c2ccc(O)cc2)C[C@@H](O)[C@]2(O)C=CO[C@@H](O[C@@H]3O[C@H](CO)[C@@H](O)[C@H](O)[C@H]3O)C12 (stereo partly specified) | -1.51% [at 28 µM]
13 | CCC[C@@H]1O[C@@H]2C[C@H]3[C@@H]4CCC5=CC(=O)C=C[C@]5(C)[C@H]4[C@@H](O)C[C@]3(C)[C@]2(C(=O)CO)O1 | 2.93%
14 | O=C(O)c1ccnc2cc(C(OCC3CCC(F)(F)CC3)c3ccccc3Cl)[nH]c12 (stereo unspecified) | -2.49%
15 | NC1Nc2ccccc2C1(N)CC1NC(=O)C(Cc2ccccc2)NC(=O)C(Cc2ccccc2)NC1=O (stereo unspecified) | 0.602% [at 28 µM]
16 | CN1[C@@H]2CC[C@H]1CC(NC(=O)n1c(=O)[nH]c3ccccc31)C2 (stereo partly specified) | 3.46%
17 | C=C1CCC[C@]2(C)CC[C@@H](C(=C)C(=O)O)[C@H](O)[C@@H]12 | 15.7%
18 | Cc1cc(CS(=O)(=O)c2ccccc2)cc(OCc2ccc(CN3CCC[C@H]3CO)cc2)c1 | 8.23%
19 | C=C1CCC2C(C)(C)C(O)CCC2(C)C1CCC(C)CCOC(C)=O (stereo unspecified) | -20.6%
20 | CC(C)C(O)(CO)CCO[C@@H]1O[C@H](CO[C@H]2OC[C@](O)(CO)[C@H]2O)[C@@H](O)[C@H](O)[C@H]1O (stereo partly specified) | 1.73% [at 28 µM]
21 | CC1OC(O[C@H]2CC[C@@]3(C)C(CC[C@]4(C)C3CC=C3C5CC(C)(C)CC[C@]5(C(=O)OC5OC(CO)C(OC6OC(COC7OCC(O)C(O)C7O)C(O)C(O)C6O)C(O)C5O)CC[C@]34C)C2(C)C)C(O)C(O)C1OC1OCC(OC2OCC(O)C(O)C2O)C(O)C1O (stereo partly specified) | -20.7% [at 11.2 µM]
22 | CC(O)C(O)/C=C/C=C/C(=O)O[C@@H]1C=C2COC(=O)[C@]2(O)[C@@]2(C)CCCC(C)(C)C12 (stereo partly specified) | 7.55% [at 28 µM]
23 | CC1(C)C[C@H]2C3=CCC4[C@@]5(C)CC[C@H](O[C@H]6O[C@H](C(=O)O)[C@@H](O)[C@H](O)[C@H]6O[C@H]6O[C@H](CO)[C@@H](O)[C@H](O)[C@H]6O[C@@H]6O[C@H](CO)[C@@H](O)[C@H](O)[C@H]6O)[C@](C)(CO)C5CC[C@@]4(C)[C@]3(C)CC[C@@]2(C)[C@H](O[C@@H]2OC[C@H](O)[C@H](OC3O[C@H](CO)[C@@H](O)[C@H](O)[C@H]3O)[C@H]2O)[C@@H]1O (stereo partly specified) | 2.01% [at 11.2 µM]
24 | CCC(C)CC(=O)OC1C(=O)C(CO)=CC(O)C1C(C)C (stereo unspecified) | 7.21%
25 | C=C[C@](C)(O)CC[C@H]1C(C)=CC(=O)[C@H]2C(C)(C)CCC[C@]12C | -4.27%
26 | C[C@H]1CC[C@@]2(OC1)O[C@H]1CC3C4CC[C@H]5C[C@@H](O[C@@H]6O[C@H](CO)[C@H](O[C@@H]7O[C@H](CO)[C@@H](O)[C@H](O[C@@H]8OC[C@@H](O)[C@H](O)[C@H]8O)[C@H]7O[C@@H]7O[C@H](CO)[C@@H](O)[C@H](O)[C@H]7O)[C@H](O)[C@H]6O)[C@H](O)C[C@]5(C)C4=CC(=O)[C@]3(C)[C@H]1[C@@H]2C (stereo partly specified) | 0.178% [at 16.9 µM]

— PubChem BioAssay (NCATS)
